# Source: PubChem BioAssay
# For some assays here: Measured potencies and affinities stand elsewhere. Inconclusive results are not listed. Values without a mark were called inactive. The list shows a part of the results. Calls of active or inactive are those of the source.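 The calls were made as follows, unless noted: active = signal-lowering compounds whose fitted half-maximal concentration is at or below twice the top tested dose in every run; inconclusive = runs disagree, flat 30 to 70% inhibition, or poor curve fit; inactive = the rest.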
# Key:
# [1] = inhibitors of PAX8-driven TPO luciferase reporter, dose response, RMG-I cells, cherry-pick (AID 687027;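 active = every replicate test run called active, with the signal dropping as expected and potency within twice the top valid dose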)
# [2] = inhibitors of CMV-promoter luciferase reporter, dose response, counter-screen for Pax8 inhibitor project, cell-based, HEK293, luminescence, dry powder (AID 743020);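 also: HEK293 cells stably expressing the CMV luciferase reporter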
# [3] = non-specific cell cytotoxicity, dose response, cytotoxicity control for PAX8 inhibitor project, plate reader, dry powder samples (AID 743021; call rule not given here)
# [4] = IGROV1 ovarian cancer cell cytotoxicity, dose response, PAX8 inhibitor project, plate reader, dry powder samples (AID 743043; call rule not given here;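 also: more negative means fewer viable cells or more cytotoxicity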)
# [5] = NIH:OVCAR-3 ovarian cancer cell cytotoxicity, dose response, PAX8 inhibitor project, plate reader, dry powder samples (AID 743044; call rule not given here); details: max activity: at 35 µM, stronger effect = lower value unless noted
# [6] = IOSE-T80 ovarian epithelial cell cytotoxicity, dose response, cytotoxicity control for PAX8 inhibitor project, plate reader, dry powder samples (AID 743045; call rule not given here;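 also: 0% = neutral control median and -100% = positive control median; more negative values mean more cell killing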)
# [7] = A2780 ovarian cancer cell cytotoxicity, dose response, cytotoxicity control, plate reader, dry powder samples (AID 743046; call rule not given here;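 also: 0% = neutral control wells and -100% = cytotoxic reference compound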)
# [8] = cytotoxicity in OVCAR8 ovarian cancer cells, dose response, PAX8 project, cell-based, plate reader, dry powder samples (AID 743197; call rule not given here)
# [9] = cytotoxicity in PAX8-dependent RMG-1 cells, dose response, cell-based, cherry-pick (AID 687029;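 active = signal drop whose fitted half-maximal concentration is at most twice the top valid dose, in every test run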;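 also: cells exposed to compound for 96 hours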)
# [10] = cytotoxicity in IOSE-T80 ovarian epithelial cells, dose response, selectivity assay for PAX8 inhibitor project, cell-based, cherry-pick (AID 687032;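 active = fitted half-maximal concentration for viability loss no higher than twice the top valid dose, in every repeat run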;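 also: cells exposed to compound for 96 h before reading; 0% = neutral control wells and -100% = 2 µM mitoxantrone kill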)
# [11] = DNA binders by acridine orange displacement, dose response, counter-screen for EWS/Fli inhibitor project, biochemical, fluorescence polarization, cherry-pick (AID 720586;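 active = fitted curve reaches a 35% signal fall AC35 below twice the sample's top valid tested dose, actives reach about 48 µM in these data; inactive = the rest, including activity in the rising direction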;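 also: 0% = neutral control median and -100% = 10 µM mitoxantrone control median; lower polarization ratio signals compound binding to DNA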)
smiles,measurement,setting,value
CNC[C@@H]1Oc2ccc(NC(=O)NC(C)C)cc2CC(=O)N([C@@H](C)CO)C[C@@H]1C,outcome,[1],inactive
same,outcome,[2],inactive
same,outcome,[3],inactive
same,outcome,[4],inactive
same,max activity,[5],"22.5% [at 0.5 µM, stronger effect = lower value]"
same,outcome,[6],inactive
same,outcome,[7],inactive
same,outcome,[8],inactive
Cc1cc(CN(C)C(=O)c2cc(COc3ccc4ncccc4c3)on2)on1,outcome,[1],inactive
same,outcome,[2],inactive
same,outcome,[3],inactive
CCSc1cc(N2CCOCC2)nc(-c2ccc(Cl)cc2)n1,outcome,[1],inactive
same,outcome,[2],inactive
same,outcome,[3],inactive
COc1ccc(NC(=O)N2CCCCN3[C@@H](CO)[C@@H](c4ccc(C#Cc5ccccc5)cc4)[C@@H]3C2)cc1,outcome,[9],inactive
O=C(NCc1ccco1)C1CCCN(S(=O)(=O)c2ccc(Br)cc2)C1 (stereo unspecified),outcome,[1],inactive
same,outcome,[2],inactive
same,outcome,[3],inactive
O=C(CCCCCCC(=O)Nc1ccccc1)NO,outcome,[9],inactive
C[C@@H]1CN([C@@H](C)CO)C(=O)Cc2cc(NS(=O)(=O)c3ccc(Cl)cc3)ccc2O[C@H]1CN(C)Cc1ccc(C(F)(F)F)cc1,outcome,[1],inactive
same,outcome,[10],inactive
same,outcome,[2],inactive
same,outcome,[3],inactive
same,outcome,[4],inactive
same,max activity,[5],"14.3% [at 0.26 µM, stronger effect = lower value]"
same,outcome,[6],inactive
same,outcome,[7],inactive
same,outcome,[8],inactive
COc1ccc2c(COC(=O)CNC(=O)C34CC5CC(CC(C5)C3)C4)cc(=O)oc2c1,outcome,[1],inactive
same,outcome,[3],inactive
COc1cc(OC)cc(C(=O)NCC(=O)OCC(=O)c2cc(C)n(Cc3ccco3)c2C)c1,outcome,[1],inactive
same,outcome,[2],inactive
same,outcome,[3],inactive
Cc1nnc(N/N=C/c2cc(C)n(-c3ccc(F)cc3)c2C)n1N,outcome,[1],inactive
same,outcome,[2],inactive
same,outcome,[3],inactive
COc1cccc(S(=O)(=O)NCC(=O)Nc2ccc(C(C)(C)C)cc2)c1,outcome,[1],inactive
same,outcome,[10],inactive
same,outcome,[3],inactive
O=C(Nc1ccc([N+](=O)[O-])cc1)C(=O)Nc1cccc(C(=O)O)c1,outcome,[9],inactive
Cc1onc(C(=O)N2CCN(C(c3ccccc3)c3ccccc3)CC2)c1[N+](=O)[O-],outcome,[9],inactive
O=S(=O)(NCC1CCCO1)c1cnc(Cl)c(Br)c1 (stereo unspecified),outcome,[1],inactive
same,outcome,[2],inactive
same,outcome,[3],inactive
OCC1OC(n2cnc3c(NCc4ccccc4O)ncnc32)C(O)C1O (stereo unspecified),outcome,[9],inactive
COc1ccccc1CNC(=O)c1ccc2nc3[nH]c4ccccc4c3nc2c1,outcome,[1],inactive
same,outcome,[10],inactive
same,outcome,[3],inactive
COc1cccc(CC(=O)Nc2nc3c(s2)C(=O)CC(C)(C)C3)c1,outcome,[1],inactive
same,outcome,[2],inactive
COc1ccc(C(=O)NC(=S)NNC(=O)c2c(-c3ccccc3)noc2C)cc1,outcome,[1],inactive
same,outcome,[3],inactive
CN(C)CCNC(=O)c1cc2c(s1)-c1ccc(Cl)cc1SC2,outcome,[9],inactive
Cc1ccc(S(=O)(=O)Nc2ccc3c(c2)C(=O)N([C@@H](C)CO)C[C@@H](C)[C@@H](CN(C)C)OCCCC[C@H](C)O3)cc1,outcome,[1],inactive
same,outcome,[10],inactive
same,outcome,[2],inactive
same,outcome,[3],inactive
same,outcome,[4],inactive
same,max activity,[5],"20.9% [at 0.26 µM, stronger effect = lower value]"
same,outcome,[6],inactive
same,outcome,[7],inactive
same,outcome,[8],inactive
CCOc1ccc(-n2c(=S)sc3c(=O)[nH]c(SCC(=O)NCC4CCCO4)nc32)cc1 (stereo unspecified),outcome,[1],inactive
same,outcome,[2],inactive
same,outcome,[3],inactive
CCCCCN=C(N)N/N=C/c1c[nH]c2ccc(OC)cc12,outcome,[9],inactive
CCOc1ccc2nc(N/C(N)=N/C(=S)Nc3ccc(C)c(C)c3)nc(C)c2c1,outcome,[1],inactive
same,outcome,[2],inactive
same,outcome,[3],inactive
CCCNC(=O)COc1nc2ccccc2nc1N1CCOCC1,outcome,[1],inactive
same,outcome,[2],inactive
same,outcome,[3],inactive
Nc1nc(Sc2ccc([N+](=O)[O-])c3nonc23)c2[nH]cnc2n1,outcome,[9],inactive
CCN1CCN(Cc2ccc(NC(=O)c3ccc(C)c(NC(=O)C(=O)c4c[nH]c5ccccc45)c3)cc2C(F)(F)F)CC1,outcome,[9],inactive
C=CCn1c(C)cc(C2=NNC(=NCC)SC2)c1C,outcome,[9],inactive
COC1=CC(=O)c2c(ccc3ncnc(N)c23)C1=O,outcome,[9],inactive
O=C(CCC(=O)c1ccccc1)NCCc1c[nH]c2ccccc12,outcome,[1],inactive
same,outcome,[2],inactive
same,outcome,[3],inactive
COc1ccc(OCc2cccc(C(=O)Nc3cc(C)on3)c2)cc1,outcome,[9],inactive
CC1CN(CC(O)COC(c2ccccc2)c2ccccc2)CC(C)O1 (stereo unspecified),outcome,[1],inactive
same,outcome,[2],inactive
same,outcome,[3],inactive
C[C@@H]1CN([C@@H](C)CO)S(=O)(=O)c2ccc(C#Cc3ccncc3)cc2O[C@@H]1CN(C)C(=O)C1CCCCC1,outcome,[1],inactive
same,outcome,[10],inactive
same,outcome,[2],inactive
same,outcome,[3],inactive
same,outcome,[4],inactive
same,max activity,[5],"-17.5% [at 1 µM, stronger effect = lower value]"
same,outcome,[6],inactive
same,outcome,[7],inactive
same,outcome,[8],inactive
CCCCn1c(O)c(N=NC(=O)Cn2c(C(F)(F)F)nc3ccccc32)c2ccccc21,outcome,[1],inactive
same,outcome,[2],inactive
same,outcome,[3],inactive
NC1=CC(=O)C(=O)c2cccnc21,AC35,[11],inactive
same,outcome,[3],inactive
Cc1ccc2c(CC(=O)OCC(=O)Nc3ccc(Cl)cn3)coc2c1,outcome,[2],inactive
Cc1cccc(N(Cc2ccccc2)C(=O)CCl)c1,outcome,[9],inactive
same,outcome,[10],inactive
same,outcome,[2],inactive
Cc1cc(N/N=C/c2ccc(O)c(C)c2O)nc(-c2ccccc2O)n1,outcome,[9],inactive
same,outcome,[10],inactive
same,outcome,[2],inactive
CCSc1ccc(-c2cc(NC=O)c3ncc(-c4cccc(C(=O)NCCN(C)C)c4)n3c2)cc1,outcome,[9],inactive
same,outcome,[10],inactive
same,outcome,[2],inactive
C[C@H](CO)N1C[C@H](C)[C@@H](CN(C)C(=O)Nc2ccc3c(c2)OCO3)Oc2cc(C#Cc3ccncc3)ccc2S1(=O)=O,outcome,[9],inactive
same,outcome,[10],inactive
same,outcome,[2],inactive
O=C(O)c1ccc(N/N=C/c2ccc3nccnc3c2)cc1,outcome,[9],inactive
same,outcome,[10],inactive
same,outcome,[2],inactive
COc1cccc(N(C(=O)c2ccco2)c2nc(-c3sc(NC(=O)c4ccco4)nc3C)cs2)c1,outcome,[9],inactive
same,outcome,[10],inactive
same,outcome,[2],inactive
COC(=O)C1=C(SC)N(c2ccccc2)C(c2ccccc2)CC1=O (stereo unspecified),outcome,[9],inactive
same,outcome,[10],inactive
same,outcome,[2],inactive
O=S(=O)(c1ccc2c(c1)C(=NO)c1cc(S(=O)(=O)N3CCCCC3)ccc1-2)N1CCCCC1,outcome,[9],inactive
same,outcome,[10],inactive
same,outcome,[2],inactive
COc1ccccc1C#Cc1ccc([C@H]2[C@@H](CO)N(C(=O)C3CCCCC3)[C@H]2C#N)cc1,outcome,[9],inactive
same,outcome,[10],inactive
same,outcome,[2],inactive
CN(C[C@H]1N[C@@H](CO)[C@@H]1c1ccc(C2=CCCC2)cc1)C(=O)c1ccc(F)cc1,outcome,[9],inactive
same,outcome,[10],inactive
same,"activity change, negative = inhibition",[2],0.4% [at 8 µM]
CC(C)N(CC(=O)Nc1ccc(Cl)cc1C(F)(F)F)C(=O)CCl,outcome,[9],inactive
same,outcome,[10],inactive
same,outcome,[2],inactive
COc1cccc(/C=C2/Sc3ccc(C(=O)NCCN4CCCCCC4)cc3NC2=O)c1,outcome,[9],inactive
same,outcome,[10],inactive
same,outcome,[2],inactive
COc1ccc(C#Cc2ccc([C@@H]3[C@H](CO)N4CCCCN(C(=O)Nc5cccc(F)c5)C[C@@H]34)cc2)cc1,outcome,[9],inactive
same,outcome,[10],inactive
same,outcome,[2],inactive
COc1cccc(/C=N/Nc2cc(C)nc(-c3ccccc3O)n2)c1O,outcome,[9],inactive
same,outcome,[10],inactive
same,outcome,[2],inactive
O=C(CCl)N=c1sccn1Cc1ccccc1Cl,outcome,[9],inactive
same,outcome,[10],inactive
same,outcome,[2],inactive
O=C1C=CC(=O)c2c(O)c(N3CCN(CCOCCO)CC3)c(Br)c(O)c21,outcome,[9],inactive
same,outcome,[10],inactive
same,outcome,[2],inactive
O=C(NC1=CC(=O)c2ccccc2C1=O)c1ccccc1,outcome,[9],inactive
same,outcome,[10],inactive
same,outcome,[2],inactive
COc1ccc(C(C(=O)NC2CCCCC2)N(C(=O)CCl)c2cccc(Cl)c2)cc1 (stereo unspecified),outcome,[9],inactive
same,outcome,[10],inactive
same,outcome,[2],inactive
O=C(C[C@@H]1C/C=C/CC[C@H](Cc2ccc(F)cc2)C(=O)OC[C@@H](Cc2ccccc2)NC1=O)N[C@H](CO)Cc1ccccc1,outcome,[9],inactive
same,outcome,[10],inactive
same,outcome,[2],inactive
CS(=O)(=O)c1ccc(C(=O)OCC(=O)N2CCN(CCC3CCCCC3)CC2)cc1[N+](=O)[O-],outcome,[9],inactive
same,outcome,[10],inactive
same,outcome,[2],inactive
CCC(OC(=O)c1ccc(S(C)(=O)=O)c([N+](=O)[O-])c1)C(=O)NC1C2CC3CC(C2)CC1C3 (stereo unspecified),outcome,[9],inactive
same,outcome,[10],inactive
same,outcome,[2],inactive
COc1cc(OC)nc(-n2ncc(Br)c(Br)c2=O)n1,outcome,[9],inactive
same,outcome,[10],inactive
same,outcome,[2],inactive
CC(C)CN1CCN(C(=O)COC(=O)c2ccc(S(C)(=O)=O)c([N+](=O)[O-])c2)CC1,outcome,[9],inactive
same,outcome,[10],inactive
same,outcome,[2],inactive
COc1cccc(/C=N/Nc2ccc(C(=O)O)cc2)c1O,outcome,[9],inactive
same,outcome,[10],inactive
same,outcome,[2],inactive
COc1ccc(/C=C/c2nc3ccccc3n2C)cc1,outcome,[9],inactive
same,outcome,[10],inactive
same,outcome,[2],inactive
COc1ccc(C(C(=O)NC2CCCCC2)N(C(=O)CCl)c2ccc(C)cc2)cc1 (stereo unspecified),outcome,[9],inactive
same,outcome,[10],inactive
same,outcome,[2],inactive
CC[C@@H](C(=O)[C@@H](C)[C@@H](O)[C@H](C)CCc1ccc(C)c(O)c1C(=O)O)[C@H]1O[C@](CC)([C@H]2CC[C@](O)(CC)[C@H](C)O2)C[C@@H]1C,outcome,[9],inactive
same,outcome,[10],inactive
same,outcome,[2],inactive
C=C1CCc2c([nH]c3ccc(OCC(C)C)cc23)C1=O,outcome,[9],inactive
same,outcome,[10],inactive
same,outcome,[2],inactive
CC1(C)CC(=O)C=C(C#CC2(O)CCCCC2)C1,outcome,[9],inactive
same,outcome,[10],inactive
same,outcome,[2],inactive
Cc1nn(-c2nc3ccccc3[nH]2)c(=O)c2ccccc12,outcome,[9],inactive
same,outcome,[10],inactive
same,outcome,[2],inactive
CCN1CCN(Cc2ccc(NC(=O)c3cc(NC(=O)c4cncc(-c5ccc(C#N)cc5)c4)cc(OC)c3)cc2C(F)(F)F)CC1,outcome,[9],inactive
same,outcome,[10],inactive
same,outcome,[2],inactive
O=C(NC1CCCCC1)C(c1cccnc1)N(C(=O)CCl)c1ccccc1Cl (stereo unspecified),outcome,[9],inactive
same,outcome,[10],inactive
same,outcome,[2],inactive
C=C1CC(Cn2cc(Br)c(=O)[nH]c2=O)(c2ccc(-c3ccccc3)cc2)OC1=O (stereo unspecified),outcome,[9],inactive
same,outcome,[10],inactive
same,outcome,[2],inactive
O=C(CC1SC(=Nc2cccc3ccccc23)N(Cc2ccccn2)C1=O)Nc1ccccc1Br (stereo unspecified),outcome,[9],inactive
same,outcome,[10],inactive
same,outcome,[2],inactive
COC(=O)[C@@H]1Cc2c([nH]c3ccccc23)C(C)(C)N1C(=O)CCl,outcome,[9],inactive
same,outcome,[10],inactive
same,outcome,[2],inactive
COC(=O)C1=C(C)N(Cc2cccc(C(F)(F)F)c2)C(=NCC2CC2)NC1c1cccc(C(F)(F)F)c1 (stereo unspecified),outcome,[9],inactive
same,outcome,[10],inactive
same,outcome,[2],inactive
